Compounds with a hit are over-represented: about 11% of the library has one in this group of screens.
HEK293 tox = Cytotoxic Profiling in HEK 293 Cell Line of Diverse Libraries Using Quantitative High-Throughput Screening; Potency, µM (doses to about 115 µM), most hits filed as inhibitors; AID 1345083, 2018; 94,000 compounds, 6.6% hits; HEK 293 viability, ATP luminescence (CellTiter-Glo), 48-72 h; also: nearly all actives have a fitted effect of over 60% in size
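Cytotoxicity was scored by loss of ATP-coupled luminescence (CellTiter-Glo) in HEK 293 cells. Compound treatment ran 48 or 72 hr at 37 degree Celsius, 5% CO2, 95% humidity.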
Luciferase inh = Firefly luciferase inhibition profiling of diverse chemical library using quantitative high-throughput screening | Luciferin 4-monooxygenase (Photinus pyralis), P08659 | purified P. pyralis luciferase, luminescence, biochemical | Potency, µM (highest dose often 115 µM), most hits filed as inhibitors | 76,000 compounds, 2.5% hits | AID 1347043, 2019; also: nearly all actives have a fitted effect of over 65% in size
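Purified 10nM P. pyralis luciferase with 10uM D-luciferin and 10uM ATP in 50mM Tris acetate pH 7.5, 10mM Mg acetate, 0.01% Tween-20, 0.05% BSA. qHTS titration; luminescence read by CCD imager.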
hNpr1 antagonist = Natriuretic polypeptide receptor (hNpr1) antagonism - Primary qHTS; Atrial natriuretic peptide receptor 1 (Homo sapiens), P16066; HEK293 hNpr1 GloSensor cGMP, ANP-stimulated luminescence; Potency, µM (highest dose often 46.3 µM), most hits filed as inhibitors; 76,000 compounds, 1.6% hits; calls by dose curve; also: nearly all actives have a fitted effect of over 60% in size
Target sequence (P16066 whole entry, looked up): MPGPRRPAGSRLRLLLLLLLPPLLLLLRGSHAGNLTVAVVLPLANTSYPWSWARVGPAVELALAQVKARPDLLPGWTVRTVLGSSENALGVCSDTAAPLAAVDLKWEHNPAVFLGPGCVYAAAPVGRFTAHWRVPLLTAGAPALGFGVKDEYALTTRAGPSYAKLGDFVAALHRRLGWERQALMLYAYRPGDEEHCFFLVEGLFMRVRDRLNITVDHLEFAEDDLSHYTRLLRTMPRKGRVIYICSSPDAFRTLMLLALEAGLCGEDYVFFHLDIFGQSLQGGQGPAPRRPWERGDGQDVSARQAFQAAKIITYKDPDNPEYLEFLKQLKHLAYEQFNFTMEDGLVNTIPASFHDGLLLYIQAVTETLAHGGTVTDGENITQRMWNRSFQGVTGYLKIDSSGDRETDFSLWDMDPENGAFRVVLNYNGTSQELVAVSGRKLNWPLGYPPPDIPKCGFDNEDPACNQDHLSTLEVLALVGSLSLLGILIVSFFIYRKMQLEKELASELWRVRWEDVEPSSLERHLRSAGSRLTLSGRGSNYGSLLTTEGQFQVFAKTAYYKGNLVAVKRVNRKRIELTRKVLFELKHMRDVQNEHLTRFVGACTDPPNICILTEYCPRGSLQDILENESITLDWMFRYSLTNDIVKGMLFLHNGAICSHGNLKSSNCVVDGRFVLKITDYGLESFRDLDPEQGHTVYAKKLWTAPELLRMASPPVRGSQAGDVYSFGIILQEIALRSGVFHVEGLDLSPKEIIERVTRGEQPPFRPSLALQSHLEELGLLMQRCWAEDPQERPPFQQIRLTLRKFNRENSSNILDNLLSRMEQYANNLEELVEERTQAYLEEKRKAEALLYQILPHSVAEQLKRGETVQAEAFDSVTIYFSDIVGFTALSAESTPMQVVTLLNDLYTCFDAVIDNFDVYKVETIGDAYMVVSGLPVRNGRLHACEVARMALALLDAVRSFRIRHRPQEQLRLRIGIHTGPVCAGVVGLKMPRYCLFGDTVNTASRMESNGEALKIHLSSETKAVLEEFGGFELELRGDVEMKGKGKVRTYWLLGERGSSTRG
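Compound pre-incubated 30 min at room temperature on GloSensor-loaded HEK293 cells stably carrying hNpr1 and the pGS-40F cGMP biosensor. Stimulation uses hNppA at 0.1 nM final; luminescence is taken at baseline and 20 min post-agonist.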
NIH3T3 tox = Cytotoxic Profiling in NIH 3T3 Cell Line of Diverse Libraries Using Quantitative High-Throughput Screening | NIH 3T3 viability, CellTiter-Glo ATP luminescence, 48-72 h | Potency, µM (highest dose often 96.7 µM), usual class: inhibitors | 94,000 compounds, 4.3% hits; also: nearly all actives have a fitted effect of over 55% in size
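Mouse fibroblast NIH 3T3 cells, 400 per well, received compound via pintool and were incubated for 48 or 72 hr prior to CellTiter-Glo ATP luminescence measurement.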
Large screens that a line does not name were inactive; ! = not active in a repeat. Unless noted, calls follow the shape of the dose curve; as a rule, active = well fitted curve in the direction sought with a large enough effect; inconclusive = small, poorly fitted or top-dose-only effect, or another doubt; inactive = no such curve, though single readings can be large; an effect the other way counts as inactive or inconclusive.

CN1c2cc(C(=O)Nc3ccc(C#N)cc3)ccc2C(=O)N2CCCCC21 (stereo not drawn)	HEK293 tox inconclusive, NIH3T3 tox 35µM
COc1ccc(Cl)cc1C(=O)NC1CCCN(c2cc(-c3ccc(F)cc3)[nH]n2)C1 (stereo not drawn)	HEK293 tox inconclusive, Luciferase inh inconclusive, NIH3T3 tox inconclusive
C=CCn1c(-c2ccccc2Cl)cn2cc(C(=O)N3CCCC(O)C3)nc2c1=O (stereo not drawn)	none
CC1=C[C@@H](CN2C(=O)c3ccccc3C2=O)[C@H](C(C)C)C[C@H]1Cc1nc2ccccc2[nH]1	HEK293 tox 32µM, hNpr1 antagonist inconclusive, NIH3T3 tox 25µM
CCn1ccnc1CN1CCCC(CO)(Cc2cccc(Cl)c2)C1 (stereo not drawn)	HEK293 tox inconclusive, NIH3T3 tox inconclusive
Cc1ccc(C(=O)N2CCC(C(NC(=O)c3ccccc3C)C(=O)NCC(C)C)CC2)cc1 (stereo not drawn)	none
CC(=O)Nc1ccc(C2(C(=O)N3CCN(c4ccccc4)CC3)CCCCC2)cc1	HEK293 tox inconclusive, NIH3T3 tox inconclusive
O=C(Nc1ccc2c(N3CCOCC3)ncnc2c1)c1ccccc1C(F)(F)F	HEK293 tox inconclusive, NIH3T3 tox 28.2µM
O=C(c1ccccc1Cl)N1CCC2(CC1)CC(=O)N(c1ccccc1)c1ccccc1O2	HEK293 tox 79µM, NIH3T3 tox inconclusive
COc1ccc(-c2c(C(=O)NCc3ccccc3)nc3sccn23)cc1	NIH3T3 tox inconclusive (no result: Luciferase inh, hNpr1 antagonist)
COCCNC(=O)c1nc2sccn2c1-c1ccc(OC)cc1	none (no result: Luciferase inh, hNpr1 antagonist)
Cn1ncc2c(C(=O)NCCCl)cc(-c3ccccc3C(F)(F)F)nc21	none (no result: Luciferase inh, hNpr1 antagonist)
O=C(C1CCCN1C(=O)c1ccccc1Cl)N1CCC(N2Cc3ccccc3C2=O)CC1 (stereo not drawn)	none (no result: Luciferase inh, hNpr1 antagonist)
COCCNC(=O)c1cc(-c2ccccc2F)cc2c1OCCN2Cc1cccnc1	HEK293 tox inconclusive, NIH3T3 tox 89µM
Cc1ccccc1Oc1c(CCC(=O)N2CCSCC2)c(C)nn1-c1ccc(F)cc1	HEK293 tox inconclusive, NIH3T3 tox inconclusive
COc1ccc(F)cc1-c1ncc2c(n1)OCCN(c1cccc(C(F)(F)F)c1)C2=O	HEK293 tox inconclusive, NIH3T3 tox 35µM
CN(CC(=O)N1CCC(CCOc2ccccc2F)C1)S(=O)(=O)c1ccc2c(c1)oc(=O)n2C (stereo not drawn)	HEK293 tox 39.8µM, NIH3T3 tox inconclusive
CSCC[C@@H]1NC(=O)c2cc(NC(=O)c3n[nH]c4c3CCCC4)ccc2NC1=O	none
O=C1CC(c2ccccc2)N(C(=O)Cc2cccc(F)c2)CCCCCCN1 (stereo not drawn)	HEK293 tox inconclusive
COc1cc2c(cc1OC)C(CNC(=O)c1ccc(C)cc1)N(C(=O)Nc1ccccc1F)CC2 (stereo not drawn)	HEK293 tox inconclusive
C[S+](=O)([O-])NC1CCN(c2ccnc3ccnn23)C1 (stereo not drawn)	none (no result: Luciferase inh, hNpr1 antagonist)
COc1cccc(CN2CCCC(N3CCN(c4cccc(C(F)(F)F)c4)CC3)C2)c1O (stereo not drawn)	HEK293 tox 31.6µM, NIH3T3 tox inconclusive
CC1Oc2ccc(NC(=O)c3ccc(F)cc3)cc2CN(Cc2ccccc2F)C1=O (stereo not drawn)	HEK293 tox 45µM, NIH3T3 tox inconclusive
COc1cccc(CNC(=O)C2CCCN2Cc2ccc(-c3cccc(OC)c3)cc2)c1 (stereo not drawn)	HEK293 tox inconclusive, NIH3T3 tox 35.5µM (no result: Luciferase inh, hNpr1 antagonist)
C[S+](=O)([O-])c1cccc(NC(=O)Cc2c[nH]c3ncc(-c4cccnc4)cc23)c1	HEK293 tox inconclusive, NIH3T3 tox 35µM
CN(Cc1ccccc1C(F)(F)F)C(=O)c1ccccc1	HEK293 tox inconclusive
O=C(Nc1cccc(-c2nnc3n2CCCC3)c1)c1ccccc1Cl	none
COc1ccccc1Nc1ccnc(N2CCN(C(=O)c3ccccc3C)CC2)n1	HEK293 tox 45µM, NIH3T3 tox inconclusive (no result: Luciferase inh, hNpr1 antagonist)
Cc1ccc(Nc2ccnc(N3CCCC(C(=O)NCc4cccs4)C3)n2)cc1 (stereo not drawn)	HEK293 tox 10µM, NIH3T3 tox 18µM (no result: Luciferase inh, hNpr1 antagonist)
C[C@@H]1C(=O)O[C@H]2[C@H]1CC[C@@]1(C)Cc3sc(NC(=O)CC(C)(C)C)nc3[C@@H](C)[C@H]21	HEK293 tox 31.6µM, Luciferase inh 20µM, NIH3T3 tox inconclusive
COc1ccc(-c2cc(N3CCCC(NC(=O)c4ccoc4)C3)n[nH]2)cc1 (stereo not drawn)	HEK293 tox inconclusive, Luciferase inh 22.4µM
CCCCc1cc(C[C@@H]2C[C@H](NC(=O)c3ccco3)C2(C)C)no1	HEK293 tox inconclusive, NIH3T3 tox inconclusive
COc1ccc(-c2cc(N3CCCC(NC(=O)c4cccc(C#N)c4)C3)n[nH]2)cc1 (stereo not drawn)	HEK293 tox inconclusive, Luciferase inh 20µM, NIH3T3 tox inconclusive
O=C(NCCc1ccc(Cl)cc1)C1CCCCN1Cc1ccc(-c2ccsc2)cc1 (stereo not drawn)	HEK293 tox 40µM, NIH3T3 tox 25µM (no result: Luciferase inh, hNpr1 antagonist)
O=C(C1CCCCN1Cc1ccc(-c2ccsc2)cc1)N1CCCC1 (stereo not drawn)	HEK293 tox inconclusive (no result: Luciferase inh, hNpr1 antagonist)
O=C(NCc1cccc(Cl)c1)C1CCc2nnc(C3CC3)n21 (stereo not drawn)	none (no result: Luciferase inh, hNpr1 antagonist)
COc1cccc(-c2ccc(CN3CCCC(NC(=O)Cc4ccc(F)cc4)C3)cc2)c1 (stereo not drawn)	HEK293 tox 31.6µM, NIH3T3 tox inconclusive (no result: Luciferase inh, hNpr1 antagonist)
COc1ccccc1C(=O)N1CCCn2nc(C)c(-c3ccccc3C(C)C)c21	HEK293 tox 89µM, NIH3T3 tox inconclusive
C#CCNC(=O)C1CCc2nnc(-c3cccc(C(F)(F)F)c3)n21 (stereo not drawn)	none (no result: Luciferase inh, hNpr1 antagonist)
CC(C)(C)NC(=O)C[C@@H]1CCNC[C@@H]1Cc1cc(-c2ccc(C(C)(C)C)cc2)on1	HEK293 tox 12.6µM, NIH3T3 tox 22.4µM
COc1cncc(Nc2ncc(-c3cccnc3)c3c2OCC3)c1	HEK293 tox inconclusive, NIH3T3 tox inconclusive
CC1=C[C@@H](CNC(=O)c2cccnc2)[C@H](C(C)C)C[C@H]1CC(=O)N1CCCC1	Luciferase inh 63µM
O=C(c1ccc(C(F)(F)F)cc1)N1CCC2(C1)C(=O)N(CCc1ccccc1)c1ccccc12 (stereo not drawn)	HEK293 tox 32µM, hNpr1 antagonist inconclusive, NIH3T3 tox 40µM!
CCc1nc2c(c(-c3ccc(O)cc3)n1)CCN(Cc1ccc(C(F)(F)F)cc1)CC2	HEK293 tox 45µM, hNpr1 antagonist inconclusive, NIH3T3 tox inconclusive
CN1CC(C(=O)NC2Cc3ccccc3C2)NC1=O (stereo not drawn)	none (no result: Luciferase inh, hNpr1 antagonist)
O=C(C1CCCN1c1nccc(Nc2ccccc2F)n1)N1CCN(c2ncccn2)CC1 (stereo not drawn)	none (no result: Luciferase inh, hNpr1 antagonist)
O=[S+]([O-])(NC1CCN(c2ccc3nnc(-c4ccccc4)n3n2)C1)c1ccccc1 (stereo not drawn)	HEK293 tox inconclusive (no result: Luciferase inh, hNpr1 antagonist)
O=C(Nc1ccc(Cl)cc1)N1Cc2[nH]cnc2C[C@H]1c1nc(-c2ccc3ccccc3c2)no1	HEK293 tox inconclusive, Luciferase inh 32µM, NIH3T3 tox inconclusive

Screening results: PubChem, National Center for Advancing Translational Sciences (NCATS)
